IL1B secr inh: qHTS for Inhibitors of Inflammasome Signaling: IL-1-beta AlphaLISA Primary Screen. 360,000 compounds, 4.7% hits. AID 743279, 2014. activity change, % at 57.5 µM. THP-1 LPS/ATP IL-1B secretion, AlphaLISA, 16 h; hits give low values; in the data active = activity change below about -50%; inconclusive = mostly about -30% to -49%
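THP-1 cells pretreated 1 hr with compounds (up to 57.5 uM final), then stimulated with LPS (250 ng/mL final) plus ATP (1.25 mM final); secreted IL-1B measured by AlphaLISA after 16 hr, decreased signal indicating inhibition.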
MCF10A rereplic: A quantitative high throughput screen for small molecules that induce DNA re-replication in MCF 10a normal breast cells. MCF 10A DNA re-replication, Hoechst nuclear intensity, 48 h. Potency, µM (highest dose often 46.1 µM), most hits filed as activators. 350,000 compounds, 2.9% hits. AID 624296, 2012; also: nearly all actives have a fitted effect of over 50% in size
Chronic BCR inh: qHTS Assay to Find Inhibitors of Chronic Active B-Cell Receptor Signaling. ABC-DLBCL IkBa-CBG/CBR reporter, luminescence ratio, 4 h. Potency, µM (doses to about 46.1 µM), most hits filed as inhibitors. 340,000 compounds, 0.05% hits; active = well fitted inhibition curve with a large enough effect in the signal ratio, with a control signal flat, not every such curve was filed as active; inconclusive = small, poorly fitted or top-dose-only effect, or effect the other way, or a change in a side signal; the % refers to the signal ratio
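Concentration-response series (up to 46 uM) were applied to TMD8 dual-reporter cells for 4 h at 37C with doxycycline. Green/red ratio, after filter-overlap correction, defined %Activity; red signal alone was normalised to basal cells and zero luminescence.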
SW480 rereplic: A quantitative high throughput screen for small molecules that induce DNA re-replication in SW480 colon adenocarcinoma cells; SW480 DNA re-replication, Hoechst DNA content imaging, 48 h; Potency, µM (doses to about 46.1 µM), actives largely listed as activators; 340,000 compounds, 1.8% hits; also: nearly all actives have a fitted effect of over 55% in size
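Readout is total intensity of Hoechst-stained nuclei, excited at 405 nm and collected at 500-530 nm. Compound treatment lasted 48 hr at 37 C in 5% CO2 before staining.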
TDP1 cell noCPT: qHTS for Inhibitors of human tyrosyl-DNA phosphodiesterase 1 (TDP1): qHTS in cells in absence of CPT; DT40 Tdp1-/- hTDP1 cells, no CPT, ATP luminescence, 48 h; Potency, µM (titrated, usually from 46.2 µM), actives largely listed as inhibitors; 420,000 compounds, 15% hits; AID 686978, 2013; also: nearly all actives have a fitted effect of over 55% in size
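Luminescent ATP content (CellTiter-Glo) served as the growth readout. Knockout chicken DT40 cells expressing human TDP1 were exposed to compounds without camptothecin for a minimum 48 hr at 37 °C.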
TDP1 cell CPT: qHTS for Inhibitors of human tyrosyl-DNA phosphodiesterase 1 (TDP1): qHTS in cells in presence of CPT. chicken DT40 Tdp1-/-;hTDP1 cells + 20 nM CPT, ATP luminescence, 48 h. Potency, µM (series often up to 46.2 µM), actives largely listed as inhibitors. 420,000 compounds, 12% hits. AID 686979, 2013; also: nearly all actives have a fitted effect of over 55% in size
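Chicken DT40 Tdp1-/- cells complemented with human TDP1, 400 cells/well, exposed to compounds plus 20 nM camptothecin for at least 48 h at 37 C; viability read as ATP content by CellTiter-Glo luminescence.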
Large screens that a line does not name were inactive. Compounds with a hit are over-represented: about 19% of the library has one in this group of screens. Unless noted, calls follow the shape of the dose curve; as a rule, active = well fitted curve in the direction sought with a large enough effect; inconclusive = small, poorly fitted or top-dose-only effect, or another doubt; inactive = no such curve, though single readings can be large; an effect the other way counts as inactive or inconclusive.

CCc1ccc(Nc2c([N+](=O)[O-])c(=O)oc3ccccc23)cc1	IL1B secr inh inconclusive, MCF10A rereplic inconclusive, TDP1 cell noCPT 7.3µM, TDP1 cell CPT inconclusive
CC(C)CCn1c(COc2ccccc2)nn(CCC#N)c1=S	MCF10A rereplic inconclusive, TDP1 cell CPT inconclusive
CCOc1ccccc1Nc1nnc(-c2cc3cc(Cl)ccc3oc2=O)s1	Chronic BCR inh inconclusive, TDP1 cell noCPT 2.3µM, TDP1 cell CPT 2.3µM (no result: IL1B secr inh, MCF10A rereplic, SW480 rereplic)
CCCCNC(=O)C1(C)CCCCN1C(=O)c1ccc(OC)c(C(F)(F)F)c1 (configuration not stated)	TDP1 cell noCPT inconclusive, TDP1 cell CPT inconclusive (no result: MCF10A rereplic, Chronic BCR inh, SW480 rereplic)
CCNC(=O)C1(C)CCN(C(=O)c2ccc3c(c2)OCO3)C1 (configuration not stated)	none (no result: MCF10A rereplic, Chronic BCR inh, SW480 rereplic)
COC(=O)[C@@]12C[C@@H](CC(=O)N3CCCCC3)C(=O)N(Cc3ccccc3)C1=CCC(C)(C)C2	TDP1 cell noCPT 18.4µM, TDP1 cell CPT inconclusive (no result: MCF10A rereplic, Chronic BCR inh, SW480 rereplic)
CC(C)Cc1nnc(NC(=O)CCC(=O)N2CCN(c3ccccc3)CC2)s1	none
CCOC(=O)N1CCC(NC(=O)c2ccc3c(c2)N(CC)CCS3)CC1	TDP1 cell noCPT inconclusive, TDP1 cell CPT 21µM (no result: Chronic BCR inh)
COc1ccccc1/C=C/C(=O)Nc1ccc(S(=O)(=O)Nc2cc(C)on2)cc1	none
CC(C)N1CC2(CC(c3ccc(Cl)cc3Cl)=NO2)CN1C(=O)c1ccc(C(C)(C)C)cc1 (configuration not stated)	TDP1 cell noCPT 11.6µM, TDP1 cell CPT 14.6µM (no result: MCF10A rereplic, Chronic BCR inh, SW480 rereplic)
CCOC(=O)c1ccc(NS(=O)(=O)c2c(C)[nH]c(C)c2C(=O)N2CCCCC2)cc1	TDP1 cell CPT inconclusive
O=C(Nc1cccc(O)c1)c1cc(-c2ccco2)on1	Chronic BCR inh inconclusive, TDP1 cell noCPT 14.6µM, TDP1 cell CPT inconclusive
CN(C)CCNC(=O)c1c(NC(=O)c2ccccc2)sc2c1CCCC2	Chronic BCR inh inconclusive, TDP1 cell noCPT 26µM, TDP1 cell CPT inconclusive (no result: IL1B secr inh)
COc1ccccc1/C=C/C(=O)OCC(=O)NCc1ccco1	TDP1 cell noCPT inconclusive, TDP1 cell CPT 18µM
COC(=O)c1ccccc1NC(=O)CSc1nc2ccccc2nc1Cc1ccc(F)cc1	none (no result: IL1B secr inh, MCF10A rereplic, Chronic BCR inh, SW480 rereplic)
COc1cc(NC(=O)C2CC(c3cccc(OC)c3OC)=NO2)cc(OC)c1OC (configuration not stated)	MCF10A rereplic 16µM, SW480 rereplic inconclusive, TDP1 cell noCPT 16µM, TDP1 cell CPT 14µM
CSc1ncccc1C(=O)NCCc1ccccc1	none
O=C(c1ccc2c(c1)OCO2)C1CCCN(Cc2c(F)ccc(F)c2F)C1 (configuration not stated)	none
COc1ccc(C)cc1Nc1cc(C)nc(C)n1	TDP1 cell noCPT inconclusive (no result: IL1B secr inh, MCF10A rereplic, Chronic BCR inh, SW480 rereplic)
COc1ccc(Cc2c(-c3ccc(F)cc3)nc3cc(C)c(Br)c(C)n23)c(C)c1	TDP1 cell noCPT 18.4µM, TDP1 cell CPT inconclusive (no result: MCF10A rereplic, Chronic BCR inh, SW480 rereplic)
O=C(Nc1cc(Br)c(O)c(Br)c1)c1cccc(NC(=O)c2ccco2)c1	MCF10A rereplic 0.73µM
Nc1ccc(N2CCCC2)c(S(=O)(=O)Nc2cccc(C(F)(F)F)c2)c1	IL1B secr inh inconclusive, TDP1 cell noCPT 29µM, TDP1 cell CPT inconclusive
CC(=O)Nc1ccc(S(=O)(=O)NC2(C(F)(F)F)NC(=O)N(c3ccc(C)cc3)C2=O)cc1 (configuration not stated)	none
COc1ccc(C(=O)C2CCCN(Cc3cnc(N4CCOCC4)s3)C2)cc1F (configuration not stated)	Chronic BCR inh inconclusive
Cc1ccccc1CN1CCN(c2nc3ccccc3s2)CC1	Chronic BCR inh inconclusive, TDP1 cell CPT 18.4µM
CN1CCN(C(=O)CCn2c(=O)c3cccn3c3cccnc32)CC1	none
O=[N+]([O-])c1ccc(S(=O)(=O)NCc2nc3cccnc3n2Cc2ccccc2Cl)cc1	TDP1 cell noCPT 15µM, TDP1 cell CPT 15µM (no result: IL1B secr inh, MCF10A rereplic, Chronic BCR inh, SW480 rereplic)
CCOC(=O)c1ccc(NC(=O)CCc2c(C)nc3nc[nH]n3c2=O)cc1	none (no result: IL1B secr inh, MCF10A rereplic, Chronic BCR inh, SW480 rereplic)

Assay outcomes (PubChem BioAssay)
